Out of some 69,000 compounds screened, about 8,600 (12%) showed an effect of 50% or more. This excerpt belongs to a sample that is enriched for strong results.
The molecules below were run on Plasmodium berghei (assay: Screen against P. berghei liver stage (PbLuc), transformed with Luciferase, at 10uM). Settings: tested at 10 uM.
Assay type: functional, HepG2

Question: How did the INHIBITION turn out when `CSc1ccc(C(=O)N2CC(=O)N(Cc3ccccc3)CC(O)C2)cc1` (stereo not given) was run?
Answer: -42.1%

Question: How did the INHIBITION turn out when `CCOC(=O)C1(Cc2cccc(OC)c2)CCCN(Cc2ncc[nH]2)C1` (stereo not given) was run?
Answer: 41.2%

Question: With `Cc1nccc(NCc2cc3n(n2)CCCN(C(=O)C2CCC2)C3)n1` as the molecule, how does the INHIBITION read?
Answer: 21.1%

Question: Which INHIBITION does the source give for `Cc1cnn(CCNCc2nc(-c3ccsc3)oc2C)c1` here?
Answer: 47.4%

Question: With `CCOc1nnc(CN2CCC(c3nc4ccccc4[nH]3)CC2)s1` as the molecule, how does the INHIBITION read?
Answer: -35.9%

Question: Which INHIBITION does the source give for `CN1CC(=O)N(c2ccccc2)CC12CCN(Cc1nccs1)C2` (stereo not given) here?
Answer: -35.9%

Question: For `O=C(NCC1CC1)C1CSCN1S(=O)(=O)c1ccccc1F` (stereo not given), which INHIBITION is on record?
Answer: 26.6%

Question: With `COCCNC(=O)NC1(c2nc(-c3ccncc3)no2)CCCCC1` as the molecule, how does the INHIBITION read?
Answer: 56.3%

Question: How did the INHIBITION turn out when `COc1ccc(C2CCCN2C(=O)c2cc(C(C)C)on2)cc1` (stereo not given) was run?
Answer: -75.1%

Question: `CN(C)c1ncccc1CNS(=O)(=O)c1cc(F)ccc1F` was tested. Which INHIBITION did it give?
Answer: -27.8%

Question: For `COCC(=O)Nc1ccccc1Sc1c(C)n[nH]c1C`, which INHIBITION is on record?
Answer: 60%

Question: `CC(C(=O)N1CCCC1)n1nc(-c2cccs2)cc(N)c1=O` (stereo not given) was tested. Which INHIBITION did it give?
Answer: 11.8%

Question: `Cc1nc(C2CCCCN2S(C)(=O)=O)no1` (stereo not given) was tested. Which INHIBITION did it give?
Answer: -4.87%

Question: `CCn1ccc2ccnc(CC3CN(C(=O)c4cnco4)C3)c21` was tested. Which INHIBITION did it give?
Answer: 1.62%

Question: How did the INHIBITION turn out when `CCCc1noc(C2CCN(S(=O)(=O)c3cccs3)CC2)n1` was run?
Answer: 4.97%

Question: Which INHIBITION does the source give for `CNC(=O)c1ccc(-c2ccc(CNS(=O)(=O)N(C)C)cc2)nc1C` here?
Answer: 8.12%

Question: Which INHIBITION does the source give for `CCN(Cc1nc(COC)no1)C(=O)CCNC(=O)c1ccccc1F` here?
Answer: 58.1%

Question: How did the INHIBITION turn out when `CC(=O)c1ccc(NC(=O)C(C)Cn2cc(Br)cn2)cc1` (stereo not given) was run?
Answer: -37.6%

Question: With `Cc1c(CN2CCOCC2)c(O)n(CCc2ccccc2)c(=O)c1C#N` as the molecule, how does the INHIBITION read?
Answer: 6%

Question: `CN(CCC(F)(F)F)C(=O)c1nc(S(C)(=O)=O)n2ccccc12` was tested. Which INHIBITION did it give?
Answer: 12.6%

Question: With `Cc1ccccc1OCCN1CCN(Cc2cnn(CCO)c2)CC1` as the molecule, how does the INHIBITION read?
Answer: 30.45%

Question: For `CN(C)C(=O)Cn1c(C2CC2)c(CN2CCOCC2)c2cccnc21`, which INHIBITION is on record?
Answer: -13.2%

Question: With `CCn1cc(Cl)c(C(=O)NCCCO)n1` as the molecule, how does the INHIBITION read?
Answer: 20.1%

Question: `Cc1nc(C)n(CC2CN(Cc3cccnc3)Cc3nccn3C2)n1` (stereo not given) was tested. Which INHIBITION did it give?
Answer: 25.1%

Question: Which INHIBITION does the source give for `CC(CS(C)(=O)=O)N(C(=O)CCc1cccc(F)c1)C1CC1` (stereo not given) here?
Answer: -35%

Question: With `Cn1cc(C[C@H]2[C@H](O)CCN2Cc2ccncc2)cn1` as the molecule, how does the INHIBITION read?
Answer: 46.2%

Question: With `O=C(Cc1ccsc1)N1C[C@@H]2COC[C@]2(COCc2cccnc2)C1` as the molecule, how does the INHIBITION read?
Answer: 30.3%

Question: `CN1CCN(C(=O)c2ccc(=O)n(C)c2)c2ccccc21` was tested. Which INHIBITION did it give?
Answer: 50.4%

Question: For `CCS(=O)(=O)N1CCc2ccc(NC(=O)Nc3cccc(C)c3)cc21`, which INHIBITION is on record?
Answer: 85%

Question: How did the INHIBITION turn out when `CCCn1c(C)c(CC(=O)NC(C)(C)CO)c2c1CC(C)(C)CC2=O` was run?
Answer: 4.25%

Question: How did the INHIBITION turn out when `Cn1ncc2cnn(CC(O)COCc3ccccc3Cl)c2c1=O` (stereo not given) was run?
Answer: -30.1%

Question: Which INHIBITION does the source give for `CC(C)N(C)CC(=O)N(C)Cc1nc(C(F)(F)F)cs1` here?
Answer: 22.7%

Question: Which INHIBITION does the source give for `CCNc1ncc(C(=O)NCc2csc(-c3cnccn3)n2)cn1` here?
Answer: -10.5%

Question: `CN(Cc1cccc(O)c1)CC1CCCN(CCc2ccc(Cl)cc2)C1` (stereo not given) was tested. Which INHIBITION did it give?
Answer: 73.5%

Question: With `CN(C)[C@@H]1CN(Cc2ccccc2O)C[C@H]1c1cn(C)c2ccccc12` as the molecule, how does the INHIBITION read?
Answer: 49.5%

Question: Which INHIBITION does the source give for `Cc1cccc(C(=O)N2CCN(C)CC2)c1NC(=O)c1ccncc1` here?
Answer: 52.6%

Question: How did the INHIBITION turn out when `CCc1nc(CC)n(CC(=O)NCc2cccc(C)c2)n1` was run?
Answer: 13%

Question: Which INHIBITION does the source give for `CNC(=O)NCC(CO)Cc1cccc(OC(F)(F)F)c1` (stereo not given) here?
Answer: -10.3%

Question: With `Cc1cc(C(=O)NCc2c(C)nn(C)c2C)nc(N2CCCC2)n1` as the molecule, how does the INHIBITION read?
Answer: -31.4%

Question: For `Cc1cc(N(C)C)nc(N2CCCC2c2ccccn2)n1` (stereo not given), which INHIBITION is on record?
Answer: -30%

Question: `c1cncc(CN2Cc3nccn3CC(Cn3cncn3)C2)c1` (stereo not given) was tested. Which INHIBITION did it give?
Answer: 5.41%

Question: Which INHIBITION does the source give for `Cc1cc(C)c(N(CC(O)CNCc2ccccc2)S(C)(=O)=O)c(C)c1` (stereo not given) here?
Answer: 35.1%

Question: Which INHIBITION does the source give for `Cc1cc(NCC2CCCO2)cc(=O)n1C` (stereo not given) here?
Answer: 29.3%

Question: Which INHIBITION does the source give for `Cc1noc(C)c1CNC(=O)N(C)C1CCN(c2ccccc2)C1=O` (stereo not given) here?
Answer: 31.2%

Question: For `CNC(=O)c1cn[nH]c1C1(C)CCCN(Cc2ccccc2OC)C1` (stereo not given), which INHIBITION is on record?
Answer: 72.5%

Question: Which INHIBITION does the source give for `CCC(=O)N1CCC2(CCN(Cc3cccc(F)c3)CC2)CC1` here?
Answer: -6.97%

Question: With `O=S(=O)(NCC1(c2cccs2)CCOCC1)c1cccnc1` as the molecule, how does the INHIBITION read?
Answer: -115%

Question: With `CCOCC(=O)N1CCC(Oc2ccc(C(F)(F)F)cn2)CC1` as the molecule, how does the INHIBITION read?
Answer: 11.8%

Question: How did the INHIBITION turn out when `CC(NC(=O)c1cccs1)(C(N)=O)c1cccc(C(F)(F)F)c1` (stereo not given) was run?
Answer: 62%

Question: For `CCc1cnc(CN(C(C)=O)C2CCN(CCc3ccncc3)C2)o1` (stereo not given), which INHIBITION is on record?
Answer: 42.9%

Question: Which INHIBITION does the source give for `Cn1cncc1-c1nnc([C@H]2CCN(Cc3ccc(CO)o3)C2)o1` here?
Answer: -18.2%

Question: How did the INHIBITION turn out when `CCN(Cc1noc(CC(C)C)n1)Cc1cccc(F)c1O` was run?
Answer: 45.2%

Question: Which INHIBITION does the source give for `O=C(CCCn1cncn1)NC1(c2ccccc2)CCC1` here?
Answer: -21.5%

Question: Which INHIBITION does the source give for `CC(C)c1nc(C2CCCN(C(=O)c3ccc4c(c3)OCO4)C2)no1` (stereo not given) here?
Answer: 45.1%

Question: With `CN(Cc1ccc(CCC(C)(C)O)cc1)Cc1cccc(O)c1` as the molecule, how does the INHIBITION read?
Answer: 22.5%

Question: `O=C(COC1CCCC1)Nc1ncn(CC(=O)N2CCCCCC2)n1` was tested. Which INHIBITION did it give?
Answer: 8.75%

Question: With `CN(C)C(=O)[C@H]1C[C@H]2CN(c3ncccn3)C[C@@H]1O2` as the molecule, how does the INHIBITION read?
Answer: -5.63%

Question: For `CCc1nnsc1C(=O)N1CCCC(c2nc3ccccc3[nH]2)C1` (stereo not given), which INHIBITION is on record?
Answer: 26.9%

Question: `Cc1nc(-c2nnc[nH]2)sc1C(=O)N1CCCC1c1cccs1` (stereo not given) was tested. Which INHIBITION did it give?
Answer: -81.2%

Question: How did the INHIBITION turn out when `O=C1CN(c2cc(-c3ccccc3F)nc3ccnn23)CCCN1` was run?
Answer: 6.11%

Question: Which INHIBITION does the source give for `CCN(Cc1nc2c(cnn2C)c(=O)[nH]1)c1ccc(F)cc1` here?
Answer: 29.7%

Question: Which INHIBITION does the source give for `COCC1CC2(CCN(Cc3ccncc3)CC2)CN1C(C)C` (stereo not given) here?
Answer: 12.6%

Question: For `Cc1nccn1CCN(C)c1cc(C(C)C)nc2ccnn12`, which INHIBITION is on record?
Answer: 51.3%

Question: For `COc1cccc(Cl)c1C(C(=O)O)N1CCC(Cn2cccn2)CC1` (stereo not given), which INHIBITION is on record?
Answer: -47%

Question: For `OC(CN1CCOCC1)c1ccc(Br)cc1` (stereo not given), which INHIBITION is on record?
Answer: 1.56%

Question: For `CNC(=O)NC(=O)C(C)N1CCC(c2c[nH]c3ccc(OC)cc23)CC1` (stereo not given), which INHIBITION is on record?
Answer: 61.5%

Question: `C=C(C)CN(CC)C(=O)CN(C)C1CCc2ccccc21` (stereo not given) was tested. Which INHIBITION did it give?
Answer: -2.725%

Question: With `CCn1cc(S(=O)(=O)Nc2nc3c(s2)CCCC3)cn1` as the molecule, how does the INHIBITION read?
Answer: -35.4%

Question: For `CCNC(=O)NC1CCC(Oc2ccccc2C#N)CC1` (stereo not given), which INHIBITION is on record?
Answer: 40.2%

Question: `COc1ccc(C(=O)Nc2ccccc2C(C)C)c(OC)n1` was tested. Which INHIBITION did it give?
Answer: -17.2%
